Calls of active or inactive are those of the source.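 How the source made its calls, unless noted: active means inhibition at or above 50% at 10 µM; inactive means inhibition below 50%.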
Tests used:
[1] = inhibitors of TNFa-induced NFkB p65 translocation, primary screen, imaging, HUVEC, MLSMR starter and 10KST1 sets (AID 438;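 active means inhibition above 20% together with a positive visual image hit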;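 further: compound added about 3h40 before a 20 min TNFalpha stimulation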;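 on inhibition: signal is the nuclear over cytoplasmic p65 intensity ratio per well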); conditions: HUVEC TNFa-induced p65 nuclear translocation; cell count: measured here: nuclei count (cytotoxicity indicator), at 2.08 µM; inhibition: at 2 µM, stronger effect = higher value, 0% TNFa-plus-vehicle, 100% no-TNFa wells
[2] = reduction of polyQ htt aggregates in cells – imaging, exon1htt(103Q)mCFP cells, high-content imaging, primary screen (AID 483;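 active means visual image review flags a hit and inhibition of aggregation exceeds 20%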;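 further: compound exposure lasted 3 days before fixation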;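 on nuclei count: percent of the per-plate median nuclei count of sample wells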); conditions: exon1htt(103Q)mCFP cell line, aggregate imaging, at 2 µM; inhibition of aggregation: stronger effect = higher value; nuclei count: measured here: cell count, toxicity
[3] = endothelial E-selectin expression blockers – imaging, HUVEC, immunofluorescence, MLSMR starter and 10KST1 sets, primary screen (AID 487;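 active means visually confirmed hit in the image check and inhibition above 20%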;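 on inhibition: signal is fraction of cell area covered by stained E-selectin grains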;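 on nuclei count: 100% = median nuclei count of all wells on the same plate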); conditions: HUVEC TNFalpha-induced E-selectin immunofluorescence imaging, at 2 µM; inhibition: stronger effect = higher value; nuclei count: measured here: cell number, toxicity
[4] = target: Voltage-gated potassium channel subunit beta-2 (Rattus norvegicus) (UniProt P62483); assay: inhibitors of rat Kvbeta2 reductase activity – biochemical, NADPH fluorescence, primary screen (AID 622;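 active means fluorescence slope higher than the sample average by over 3 SD, cut at about -0.22 in these data, passing the limit was not always enough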;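 further: slope of raw intensity against log time taken from 70 to 1610 s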); conditions: recombinant KvBeta, 4-cyanobenzaldehyde reduction, at 10 µM, stronger effect = higher value
[5] = target: Voltage-gated potassium channel subunit beta-2 (Rattus norvegicus) (UniProt P62483); assay: enhancers of rat Kvbeta2 NADPH turnover – biochemical, NADPH fluorescence, primary screen (AID 623;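 active means NADPH fluorescence slope more negative than the mean of all samples by about 3 SD, 99.7% confidence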;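 further: fluorescence intensity change per second fitted from 20 to 320 s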); conditions: Recombinant KvBeta, NADPH fluorescence decrease slope, 10 min; at 10 µM; stronger effect = lower value
[6] = target: Alpha-2C adrenergic receptor (Homo sapiens) (UniProt P18825); assay: compounds altering alpha2C-coupled GIRK flux – cell-based, HEK293 alpha2C/GIRK1/2, thallium flux, primary screen (AID 624;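 active means fluorescence slope after compound addition differing from the mean of all screened samples at 99.7% confidence, in either direction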;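 further: slope of fluorescence ratio to pre-addition baseline per second over 15 to 24 s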); conditions: thallium flux BTC fluorescence, at 10 µM, actives lie on both sides
[7] = blockers of RIG-like receptor reporter activation – cell-based, Sendai virus stimulus, luciferase, 10K MLSCN set, TLR/RLR signaling modifier project, primary screen (AID 602276); conditions: HEK293 RL24 IRF3 luciferase reporter, at 10 µM, stronger effect = higher value;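 further: firefly luciferase from ISG56 promoter only with Renilla not read in this screen; 0% = Sendai virus plus DMSO and 100% = medium plus DMSO without virus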
[8] = TLR3 IRF3 reporter activation blockers – cell-based, poly I:C stimulus, luciferase, 10K MLSCN set, primary screen (AID 602277;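 active means inhibition of the reporter signal at or above 50%; inactive means inhibition below 50%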); conditions: HEK293-TLR3 RL24 IRF3 luciferase reporter, at 10 µM, stronger effect = higher value

Voltage-gated potassium channel subunit beta-2 (Rattus norvegicus), sequence (P62483 whole entry, looked up): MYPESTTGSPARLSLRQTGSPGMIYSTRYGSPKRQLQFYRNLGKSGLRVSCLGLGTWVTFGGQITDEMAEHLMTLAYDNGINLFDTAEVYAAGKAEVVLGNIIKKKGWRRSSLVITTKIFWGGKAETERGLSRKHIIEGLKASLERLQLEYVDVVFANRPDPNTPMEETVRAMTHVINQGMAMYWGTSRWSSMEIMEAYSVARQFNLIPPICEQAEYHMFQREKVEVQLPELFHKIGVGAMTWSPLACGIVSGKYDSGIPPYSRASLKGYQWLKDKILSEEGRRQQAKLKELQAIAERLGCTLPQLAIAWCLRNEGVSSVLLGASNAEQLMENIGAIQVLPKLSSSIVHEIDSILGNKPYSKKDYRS
Alpha-2C adrenergic receptor (Homo sapiens), sequence (P18825 whole entry, looked up): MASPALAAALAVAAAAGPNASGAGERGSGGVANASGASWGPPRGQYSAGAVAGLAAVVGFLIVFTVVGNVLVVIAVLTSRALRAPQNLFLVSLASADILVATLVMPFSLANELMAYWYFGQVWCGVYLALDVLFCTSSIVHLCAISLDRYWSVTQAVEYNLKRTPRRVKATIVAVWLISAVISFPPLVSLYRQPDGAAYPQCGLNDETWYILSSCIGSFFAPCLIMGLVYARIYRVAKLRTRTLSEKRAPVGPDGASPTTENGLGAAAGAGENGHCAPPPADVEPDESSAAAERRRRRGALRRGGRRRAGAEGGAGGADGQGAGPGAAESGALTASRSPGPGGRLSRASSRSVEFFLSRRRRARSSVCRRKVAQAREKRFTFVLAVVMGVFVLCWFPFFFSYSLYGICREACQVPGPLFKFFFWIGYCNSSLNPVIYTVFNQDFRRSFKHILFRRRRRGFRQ

SMILES	cell count [1]	inhibition [1]	inhibition of aggregation [2]	nuclei count [2]	inhibition [3]	nuclei count [3]	fluorescence slope [4]	NADPH fluorescence slope [5]	slope [6]	inhibition [7]	inhibition [8]
Cc1cc(C)c2c(C)nn(C3CCCCC3)c2n1	318	1.7% (inactive)	27.2% (inactive)	79.1%	33.7% (inactive)	86.7%	-0.514 (inactive)	1.4e-05 (inactive)	0.00644 (inactive)	-18.5% (inactive)	-5.34% (inactive)
CCCN1CCC(NC(=O)Nc2ccc(OC)c(OC)c2)CC1	308	-0.5% (inactive)	12.6% (inactive)	87.5%	-43.3% (inactive)	107%	-0.383 (inactive)	1.9e-05 (inactive)	0.00372 (inactive)	9.89% (inactive)	33.2% (inactive)
CC1=C(C(=O)N2CCCCC2)C(c2cccs2)C2=C(CCCC2=O)N1 (centres undefined)	332	-3.9% (inactive)	8.9% (inactive)	95.9%	-31.6% (inactive)	92.4%	-0.29 (inactive)	-3.5e-05 (inactive)	0.0061 (inactive)	7.2% (inactive)	6.53% (inactive)
Cn1nnc2cc(C(=O)N3CCCCCC3)ccc21	933	2.7% (inactive)	-9% (inactive)	105%	-5.7% (inactive)	107%	-0.478 (inactive)	-4.7e-05 (inactive)	0.00659 (inactive)	-1.25% (inactive)	12.6% (inactive)
COC(=O)C1=C(C)OC(N)=C(C#N)C1c1c(C)nn(-c2ccccc2)c1Cl (centres undefined)	798	3.8% (inactive)	12.3% (inactive)	107%	-33.5% (inactive)	126%	-0.524 (inactive)	1e-05 (inactive)	0.00643 (inactive)	-88.9% (inactive)	-11.8% (inactive)
Cc1cc(=O)n(C)c(=O)n1CCCNc1ccccc1	489	-13.1% (inactive)	-3% (inactive)	126%	-19.5% (inactive)	113%	-0.333 (inactive)	-3.7e-05 (inactive)	0.00566 (inactive)	-2.79% (inactive)	6.15% (inactive)
O=C1CCCN1Cc1ncnn1-c1ccccc1	453	-1.8% (inactive)	10.2% (inactive)	114%	-85.8% (inactive)	131%	-0.349 (inactive)	-6.8e-05 (inactive)	0.00512 (inactive)	7.63% (inactive)	3.72% (inactive)
CCc1ccc(CNCc2cccnc2)cc1	273	-1.6% (inactive)	18% (inactive)	101%	-19.3% (inactive)	116%	-0.464 (inactive)	-3e-05 (inactive)	0.00429 (inactive)	3.34% (inactive)	18.6% (inactive)
O=C(CNC1CCCCCC1)Nc1ccc(S(=O)(=O)NC2CC2)cc1	727	-4.8% (inactive)	3.3% (inactive)	104%	-51.5% (inactive)	108%	-0.49 (inactive)	-5.4e-05 (inactive)	0.00449 (inactive)	11.1% (inactive)	18.7% (inactive)
CCOC(=O)N1CCC(Nc2nc3ccccc3n3cnnc23)CC1	501	-6.9% (inactive)	-21.2% (inactive)	59.5%	-35.1% (inactive)	117%	-0.581 (inactive)	-8.8e-06 (inactive)	0.00645 (inactive)	7.19% (inactive)	18.1% (inactive)
O=C(Nc1ccc(CN2CCOCC2)cc1)c1cc2ccccn2n1	579	0% (inactive)	-6.8% (inactive)	99.9%	8.4% (inactive)	108%	-0.596 (inactive)	-1.7e-05 (inactive)	0.00566 (inactive)	45.9% (inactive)	12% (inactive)
O=C(Nc1ccc2nc(-c3cccs3)[nH]c2c1)c1ccco1	334	-0.7% (inactive)	23% (inactive)	78.8%	-132% (inactive)	119%	-0.429 (inactive)	-7.7e-05 (inactive)	0.00445 (inactive)	-35.6% (inactive)	-87.4% (inactive)
CCOC(=O)N1CCN(C(=O)CCc2ccc(S(=O)(=O)NCCc3ccccc3)cc2)CC1	735	-1.6% (inactive)	4.3% (inactive)	102%	-24.7% (inactive)	123%	-0.413 (inactive)	-9.6e-06 (inactive)	0.00346 (inactive)	2.18% (inactive)	5.38% (inactive)
CC1(C)NC(=O)N(CC(O)COc2cccc(F)c2)C1=O (centres undefined)	690	-1.1% (inactive)	8.4% (inactive)	72.2%	-65.7% (inactive)	105%	-0.592 (inactive)	-2.3e-05 (inactive)	0.00622 (inactive)	-5.23% (inactive)	19.5% (inactive)

Source: PubChem BioAssay
